This is an account of results in PubChem BioAssay AID1851 (National Center for Advancing Translational Sciences (NCATS), 2009).

Each structure is given as a SMILES string. The campaign covered roughly 16,000 compounds. About 5,800 (36%) were called active. Not shown: some 23% with an inconclusive outcome. Calls come from the whole dose curve; as a rule, active = well fitted curve in the direction sought with a large enough effect; inconclusive = small, poorly fitted or top-dose-only effect, or effect the other way; inactive = no such curve, though single readings can be large or run the other way. The list shows a part of the results. Where a structure was tested more than once in an assay, its records may differ in their call.
% is set by controls: 0 for no effect and ±100 for the full control effect.

The target of the test is Cytochrome P450 2C19 (Homo sapiens) (UniProt P33261). The test is described as follows: Cytochrome panel assay with activity outcomes. As to conditions: recombinant CYP, pro-luciferin dealkylation, luminescence, p450-cyp2c19; series mostly up to 57.1 µM; activity, negative = inhibition: at the top concentration.
Cytochrome P450 2C19 (Homo sapiens), sequence (P33261 whole entry, looked up): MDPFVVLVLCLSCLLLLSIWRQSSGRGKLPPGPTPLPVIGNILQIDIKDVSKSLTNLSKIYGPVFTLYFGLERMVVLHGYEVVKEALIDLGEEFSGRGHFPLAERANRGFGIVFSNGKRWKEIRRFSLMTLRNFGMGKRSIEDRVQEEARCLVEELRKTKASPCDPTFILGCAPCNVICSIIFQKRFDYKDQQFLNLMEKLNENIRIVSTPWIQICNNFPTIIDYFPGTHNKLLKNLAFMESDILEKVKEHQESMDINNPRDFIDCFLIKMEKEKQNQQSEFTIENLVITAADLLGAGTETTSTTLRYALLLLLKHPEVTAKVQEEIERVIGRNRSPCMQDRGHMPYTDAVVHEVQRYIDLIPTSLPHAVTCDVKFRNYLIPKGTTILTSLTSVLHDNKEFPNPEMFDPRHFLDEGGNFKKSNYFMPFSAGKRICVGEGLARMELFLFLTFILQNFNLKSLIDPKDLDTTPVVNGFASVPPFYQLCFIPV
As to `CCCC1(C)Nc2ccccc2-c2nc3ccccc3n21` (stereo unspecified), the AC50 (usually the concentration giving half of the maximal activity seen) is 1.41 µM (active).
For the compound `Cc1nn(Cc2c(F)c(F)c(F)c(F)c2F)c(C)c1NC(=O)c1cccc(COc2ccc(Cl)cc2)c1`, the AC50 was 14.1 µM (active).
Take `O=C1[C@H]2[C@H]3[C@H](O)[C@H](O)C/C(=N/OCc4ccccc4)[C@@H]3CC[C@@H]2C(=O)N1C[C@@H]1CCCO1`: the activity, negative = inhibition was -0.01% [at 11.4 µM] (inactive).
Turning to `Cn1c(=O)cc(OCC(=O)NCc2cccnc2)c2ccccc21`, the “activity, negative = inhibition” value was -27.8% (inactive).
Same read-out and setting: the figure for `CCOC(=O)c1cnc(-n2nc(C)cc2C)nc1NCCO` is -10.6% (inactive); for `COCCN(CCOC)S(=O)(=O)c1ccc(C(=O)Nc2nc(C)c(C(C)=O)s2)cc1` it is -35.5% (inactive).
On the same count and under the same terms, the figure for `CCCCCCCCC(=O)NCc1cc(OC)c(O)cc1I` is -37.1% (inactive).
With `CC1=CC(=O)c2ccccc2C1=O`, the concentration at half-maximal activity (AC50) is 2.51 µM (active).
Take `CCCCNC(=O)C1C2C=CC3(CN(Cc4ccccc4Cl)C(=O)C13)O2` (stereo unspecified): the AC50 was 20 µM (active).
With `S[C@@H]1CCCN(Cc2ccccc2)C1`, the AC50 is 3.16 µM (active).
Consider `Cc1cc(NC(=O)C2C3C(=O)N(Cc4ccc(Cl)cc4)C(C(=O)NC(C)(C)C)C34C=CC2(C)O4)no1` (stereo unspecified), for which the “activity, negative = inhibition” value is -3.6% (inactive).
`NNC(=O)Cc1cccnc1`: the activity, negative = inhibition was 7.22% [at 11.4 µM] (inactive).
For the compound `COc1cc2nncc(SCc3ccc(Cl)c(Cl)c3)c2cc1OC`, the AC50 is 2.51 µM (active).
On the same count and under the same terms, to `O=C(C1CCN(S(=O)(=O)c2cccc3nsnc23)CC1)N1CCn2c1nc1ccccc12` belongs 10 µM (active).
With `CC(C)[C@]1(Cl)CC[C@@H]2[C@]3(C)CCC[C@@](C)(C(=O)O)[C@H]3C[C@H](Cl)[C@@]2(Cl)[C@H]1Cl`, the “activity, negative = inhibition” value is -28.4% [at 11.4 µM] (inactive).
Consider `N#Cc1ccc(CN2CCC3(CC2)CCN(C(=O)c2cc(C(F)(F)F)cc(C(F)(F)F)c2)CC3)cc1`, for which the “activity, negative = inhibition” value was -15% (inactive).
Consider `Clc1ccc(CSc2nccn2Cc2ccccc2)cc1`, for which the AC50 is 0.224 µM (active).
For the compound `c1ccc([C@H](CCN2CCCC2)c2ccccn2)cc1`, the “activity, negative = inhibition” value was -19.9% [at 11.4 µM] (inactive).
The same measure, in the same setting: the figure for `O[C@H](COc1ccccc1)CN1CCCCC1` is 3.88% [at 11.4 µM] (inactive).
`CCCCCCCCCCCCCCC[C@@H](O)[C@@H](N)CO`: the “activity, negative = inhibition” value is -34.9% (inactive).
Turning to `CN1CCN(c2ncnc3ccc(-c4cccc(C#N)c4)cc23)CC1`, the “activity, negative = inhibition” value was -31.3% (inactive).
Consider `Cn1nc(C(=O)NC2CCCCC2)c2ccccc2c1=O`, for which the “activity, negative = inhibition” value is -26% (inactive).
The same measure, in the same setting: to `O=C(Cn1cnc([N+](=O)[O-])c1)NCc1ccc(F)cc1` belongs -0.808% (inactive).
Same read-out and setting: to `Cc1ccc(C(=O)c2c[nH]c(C(=O)NCCCN3CCOCC3)c2)cc1` belongs -7.11% (inactive).
In the case of `Cc1ccc(C)c(/C(=N\N=C(N)N)C2CC2)c1`, the activity, negative = inhibition was -19.5% [at 11.4 µM] (inactive).
As to `Nc1nc(C(=O)O)c(N=Nc2ccccc2)c(=O)[nH]1`, the activity, negative = inhibition was -7.57% [at 11.4 µM] (inactive).
Consider `COc1ccc(-n2cnc3sc(-c4ccccc4)cc3c2=O)cc1`, for which the AC50 was 14.1 µM (active).
For `COc1cccc(OC)c1OCCNC[C@@H]1COc2ccccc2O1`, the AC50 is 794 nM (active) and inactive.
Take `NS(=O)(=O)c1ccc(N=Nc2ccc(O)c(C(=O)O)c2)cc1`: the activity, negative = inhibition was 5.09% [at 11.4 µM] (inactive).
Regarding `Cc1cnc(CNc2ncncc2-c2ccccc2C)cn1`, the AC50 was 7.94 µM (active).
For the compound `NC(=O)C[C@H](NC(=O)Cc1ccc(O)cc1O)C(=O)O`, the AC50 entry is “inactive”.
Same read-out and setting: the figure for `Cc1ccccc1-n1cnc2cc(NCc3cccs3)ccc21` is 2.51 µM (active).
On to `O=C(O)[C@@H]1Cc2c([nH]c3ccccc23)[C@@H](CCCCO)N1`, for which the “activity, negative = inhibition” value is 17.4% [at 11.4 µM] (inactive).
With `Cc1cccc(C)c1NC(=O)CCN1C(=O)C2C3CCC(C3)C2C1=O` (stereo unspecified), the “activity, negative = inhibition” value was 9.83% (inactive).
Take `CCC(C)OC(=O)C1=C(C)NC(=O)CC1c1ccccc1OC` (stereo unspecified): the AC50 is 2 µM (active).
In the case of `COc1ccccc1CN1C(=O)c2ccncc2C1=O`, the AC50 was 14.1 µM (active).
Consider `COc1ncc2nc(-c3cccs3)c(=O)n(Cc3ccc(F)cc3)c2n1`, for which the “activity, negative = inhibition” value is -15.9% (inactive).
Consider `COc1ccc2c(c1)C(c1ccc([N+](=O)[O-])cc1)=NNC(c1ccco1)=N2`, for which the AC50 is 7.08 µM (active).
As to `O=C1CCCC=C1[C@H](O)c1ccc([N+](=O)[O-])cc1`, the activity, negative = inhibition was -22% [at 11.4 µM] (inactive).
As for `CCOC(=O)c1c(NC(=O)CCc2ccc(CC)o2)sc(C)c1C`, the AC50 is 5.62 µM (active).
For the compound `O=C(NCCc1ccc(Cl)cc1)Nc1cccc(Cl)c1`, the AC50 was 0.891 µM (active).
Take `CCN1CCC[C@H]1CNC(=O)c1cc(S(N)(=O)=O)ccc1OC`: the “activity, negative = inhibition” value is -6.49% (inactive).
Regarding `N#Cc1ccc(OC(=O)c2ccc(N=C(N)N)cc2)cc1`, the activity, negative = inhibition was 14.4% [at 11.4 µM] (inactive).
On to `O=c1[nH]c2ccccc2n1CCCN1CCN(C(c2ccccc2)c2ccccc2)CC1`, for which the “activity, negative = inhibition” value was -46.5% (inactive).
`CN(C)S(=O)(=O)Oc1ccccc1C(=O)Nc1cccc(C(F)(F)F)c1`: the AC50 was 2 µM (active).
Turning to `O=C(Nc1cccc2ncccc12)c1ccc(-c2ccc(Br)cc2)o1`, the AC50 was 4.47 µM (active).
As for `CSc1nncc(/C(C)=N\Nc2ccccc2)n1`, the AC50 was 5.01 µM (active).
Turning to `COc1ccc2ccccc2c1/C=C\C(=O)c1ccccc1`, the AC50 is 0.316 µM (active).
On to `COc1ccc(-n2ccnc2SCC(=O)Nc2ccc(OC)cc2OC)cc1`, for which the AC50 is 1.41 µM (active).
As to `CC1=CC(C)(C)Nc2ccc(CSc3ccccc3)cc21`, the AC50 was 0.316 µM (active).
Regarding `COc1cc(NC(=O)c2c(F)cccc2F)nc(OC)n1`, the “activity, negative = inhibition” value is -15.5% (inactive).
